WNV NS2B-NS3 inh = blocks West Nile virus NS2B-NS3 protease activity; P06935; WNV NS2B-NS3 protease, fluorogenic substrate Ex360/Em465; stronger effect = lower value; z-score (test concentration not listed); hit rate 0.18% among 65,000; in the data active means z-score below about -3
Target sequence (P06935 1371-1501 limits assumed): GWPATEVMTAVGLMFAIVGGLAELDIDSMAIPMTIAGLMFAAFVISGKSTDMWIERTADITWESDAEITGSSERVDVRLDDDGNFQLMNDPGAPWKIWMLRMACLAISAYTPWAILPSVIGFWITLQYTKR
Target sequence (P06935 1502-1679 limits assumed): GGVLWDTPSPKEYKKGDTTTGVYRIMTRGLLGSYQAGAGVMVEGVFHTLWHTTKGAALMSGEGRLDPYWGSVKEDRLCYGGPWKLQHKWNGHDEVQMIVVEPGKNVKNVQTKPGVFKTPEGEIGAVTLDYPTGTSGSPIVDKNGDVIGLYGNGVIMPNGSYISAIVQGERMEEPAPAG
Cathepsin G inh = blocks human cathepsin G enzyme activity | P08311 | purified enzyme, AMC-tetrapeptide fluorescence, pooled mixtures | inhibition, % at 5 µM (by protocol) | hit rate 0.2% among 62,000 | AID 581;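 active means inhibition above 20% in each of the two mixture wells holding the compound; inactive means inhibition of 20% or less in either well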;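 further: 0% = enzyme control without mixture and 100% = blank lacking enzyme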
Target sequence (P08311 21-244 limits assumed): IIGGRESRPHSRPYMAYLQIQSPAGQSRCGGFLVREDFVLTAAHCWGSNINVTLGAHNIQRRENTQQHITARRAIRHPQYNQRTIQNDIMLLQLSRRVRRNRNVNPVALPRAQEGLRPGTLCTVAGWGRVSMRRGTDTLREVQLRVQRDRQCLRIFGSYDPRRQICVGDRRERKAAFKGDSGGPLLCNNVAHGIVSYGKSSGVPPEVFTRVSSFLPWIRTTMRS
C1s block = human complement C1s inhibition. P09871. purified C1s, fluorogenic AMC substrate, pooled mixtures. mean inhibition % of two 10-compound mixtures (stronger effect = higher value), % at 5 µM (by protocol). hit rate 0.16% among 62,000;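 active means inhibition above 20% in each of the two 10-compound mixture wells holding the compound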;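 further: 0% = enzyme wells lacking compound mixture and 100% = no-enzyme blank wells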
FXIa mix inh = blocks human factor XIa in pooled compound mixtures | P03951 | purified FXIa, fluorogenic substrate | inhibition, % at 5 µM | hit rate 0.19% among 62,000;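 further: each value is inhibition by a whole ten-compound pool holding the compound; 0% = enzyme with no mixture and 100% = wells lacking enzyme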
FXIIa mix inh = blocks human factor XIIa in pooled compound mixtures | purified FXIIa, fluorogenic substrate | inhibition, % at 5 µM | hit rate 0.2% among 62,000;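 further: 0% = enzyme without compound and 100% = no enzyme blank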
Starred values were filed as active, the others as inactive; x = no result shown; ! = a repeat was not active. Only some compounds are listed: those with a hit (about 0.76% of all), similar ones and a draw of the others. Unless noted, no stated cut-off is given here; in the data, active means inhibition above about 20% (passing the limit was not always enough); inactive means the rest.

SMILES | WNV NS2B-NS3 inh | Cathepsin G inh | C1s block | FXIa mix inh | FXIIa mix inh
CC(C)(C)c1cc(C(=O)NCc2ccccc2)ccn1 | -0.27 | 15 | 22* | 11 | -3
CSc1nnc(Cc2cc(=O)[nH]c(=O)[nH]2)n1-c1cccc(C)c1 | -0.15 | 8 | 1 | 3 | -4
C#CCOc1nc(OCC#C)nc(OCC#C)n1 | -0.06 | 8 | 14 | 3 | -14
O=C(OCn1nnc2ccccc2c1=O)C1=COCCO1 | -1 | -5 | -83 | 0 | -16
CCOc1ccc(NC(=O)c2oc3ccccc3c2NC(=O)C(C)C)cc1 | 1 | 12 | 16 | 3 | 5
COc1ccc(C2(O)CCN(CCCCOc3ccccc3)CC2)cc1 | 0.46 | 9 | -7 | 2 | 1
Cc1cc(NC(=O)c2noc3c2CCc2ccccc2-3)no1 | 1.2 | 95* | -13 | 42* | 10
COc1cccc(-c2cc(C(=O)NCc3ccc(Cl)cc3)no2)c1 | 0.22 | 47 | -34 | 19 | -21
O=C(Nc1ccc2oc(=O)ccc2c1)c1cccnc1 | -0.29 | 16 | 23* | 16 | -1
O=C(NCc1ccccc1)N(Cc1nc2ccccc2c(=O)[nH]1)C1CCCC1 | 1.3 | -13 | -17 | 4 | 9
COc1ccc2c3c(cccc13)NN=C2C | -4.5* | -5 | -10 | 3 | 1
CC(C)n1nnnc1SCC(=O)NCc1ccco1 | 0.22 | 8 | -1 | 22* | -5
COC(=O)c1ccc(Cn2cc(Cl)cn2)cc1 | -0.86 | 14 | 13 | 8 | 15
Cc1ccc(C(=O)CC2(O)C(=O)N(CN3CCOCC3)c3ccccc32)cc1 (stereo not drawn) | -0.33 | 9 | 10 | 9 | 73*
O=C(c1cn(-c2ccccc2)nc1-c1ccncc1)n1nnc2ccccc21 | -0.82 | 23 | -5 | 87* | 58*
CC(C)NC(=O)c1cccc(Cn2cc(Cl)cn2)c1 | -3.6* | 8 | 0 | 7 | 2
O=C(Nc1cccc(NC(=O)c2cccnc2)c1)c1cccnc1 | -0.45 | 7 | 3 | 9 | 2
CCOC(=O)N1CCC(N2Cc3cccc(C(=O)NC(C)c4ccc5c(c4)OCCO5)c3C2=O)CC1 (stereo not drawn) | -0.0047 | -10 | -75 | 3 | -20
CCCCOc1ncnc2c1[nH]c1ccc(F)cc12 | 0.49 | 9 | 12 | 6 | 8
Cc1csc(CCc2nc(C)cs2)n1 | 0.56 | 10 | 2 | -1 | 22*
COc1cccc(-n2c(SCC(=O)NCCC3=CCCCC3)nc3n[nH]c(C)c3c2=N)c1 | -0.99 | -5 | -38 | 9 | 1
CN(CCNC(=O)c1cccc(N2CCCC2=O)c1)Cc1ccccc1 | 1.4 | 6 | -23 | 0 | 24*
COc1ccc2c(c1)CCc1c(C(=O)NCc3cccnc3)noc1-2 | -1 | 87* | 19 | 13 | 3
C=CCn1c(NC(=O)c2ccccc2)c(C#N)c2nc3ccccc3nc21 | -0.8 | -4 | -31 | -1 | 10
Cc1cc(C)c2c(CC(=O)NCc3ccco3)coc2c1 | -0.3 | 10 | 21* | 7 | 2
SMILES | WNV NS2B-NS3 inh | Cathepsin G inh | C1s block | FXIa mix inh | FXIIa mix inh
Cc1ccccc1Cn1nc(C)c(NC(=O)c2noc3c2CCc2ccccc2-3)c1C | -0.2 | 72* | 6 | 17 | -3
Cc1ccc(NS(=O)(=O)c2cc(C(=O)N3CCN(C)CC3)ccc2C)cc1 | -1.2 | 6 | 13 | 6 | 3
COc1ccc(C2CC(C(F)(F)F)n3ncc(C(=O)NCc4cccnc4)c3N2)cc1OC (stereo not drawn) | 0.86 | 9 | 2 | 2 | 1
COc1cc(C2CC(C(F)(F)F)n3ncc(C(=O)O)c3N2)cc(OC)c1OC (stereo not drawn) | -5.8* | x | x | x | x
CNCCCN1c2ccccc2CCc2ccccc21 | -6.7*! | 2 | -5 | -2 | -2
Cc1c(C)[n+](=O)c(-c2cccs2)c(C)n1[O-] | -0.85 | -3 | 4 | 2 | -14
Cc1c(NC(=O)C(C)Sc2nc3ccccc3c(=O)n2CCO)c(=O)n(-c2ccccc2)n1C (stereo not drawn) | -0.59 | 0 | 4 | 10 | -27
COc1cc(C(=O)OCC(=O)Nc2c(F)c(F)c(F)c(F)c2F)cc(OC)c1OC | -0.56 | 12 | 11 | 1 | 5
COc1ccc(N2CCN(C(=O)c3cn(C4CCCC4)c(=O)c4c3c3ccccc3n4C)CC2)cc1 | 0.13 | 12 | 13 | 2 | 6
Cc1csc(SCC(=O)N2CCCC2)n1 | -1.1 | -5 | -6 | 2 | 4
CN(C)S(=O)(=O)c1cccc(COC(=O)C2=COCCO2)c1 | 0.4 | 12 | 11 | 6 | 21*
CCN(CCNC(=O)c1cccc(N2CCCC2=O)c1)c1ccccc1 | 1 | 6 | 10 | 7 | 2
Nc1nnc(Cc2ccc(Cl)c(Cl)c2)s1 | 0.1 | x | x | x | x
C=CCn1c(SCC(=O)NCC(=O)OCC)nnc1-c1cccc(OC)c1 | -0.48 | -22 | -114 | -30 | 12
COC(=O)c1c(C)[nH]c(C(=O)C(C)Sc2nnc(-c3cc(OC)c(OC)c(OC)c3)o2)c1C (stereo not drawn) | 0.39 | 8 | -2 | 5 | 4
Cc1ccc(C(=O)c2cc(C)sc2NC(=O)CN2CCN(C(=O)c3ccco3)CC2)cc1 | -0.97 | 10 | 9 | 12 | 21*
COc1ccc(N2CCN(C(=O)c3cn(C)c(=O)c4c3c3ccccc3n4C)CC2)cc1 | -3.8* | 10 | 4 | -3 | 7
COc1cccc(NC(=O)CSc2nc3n[nH]c(C)c3c(=N)n2-c2cccc(OC)c2)c1 | -3.1* | x | x | x | x
CC(C)C(CC(=O)N1CCCCC1)C1CCOC(C)(C)C1 (stereo not drawn) | x | 28* | -11 | 19 | 16
Nc1c(C(=O)NC2CCCC2)c2nc3ccccc3nc2n1/N=C/c1cccnc1 | 0.23 | 6 | -14 | -10 | 8
O=c1cc(-c2c(F)c(F)c(F)c(F)c2F)oc2c(F)c(F)c(F)c(F)c12 | -0.49 | -3 | -3 | 7 | 5
CN(CCOc1ccc(Cl)cc1)c1ccc(S(=O)(=O)N2CCCCC2)cn1 | 0.71 | 18 | -14 | 40* | 2
COc1cccc(-c2noc(-c3cccs3)n2)c1 | 0.48 | 5 | 2 | 2 | 31*
CCc1ccc(C(=O)CC2(O)C(=O)N(CN3CCOCC3)c3ccccc32)cc1 (stereo not drawn) | -0.73 | 7 | 2 | 3 | 7
O=C(NCCCn1ccnc1)c1noc2c1CCc1ccccc1-2 | -0.59 | 95* | 17 | 19 | 5
COc1cccc(OC)c1OCCCc1c(C)n[nH]c1C | 1.1 | 9 | 16 | -1 | 9
Cc1noc(NS(=O)(=O)c2ccc(NC(=O)CSc3nc4ccccc4s3)cc2)c1C | -0.1 | 32 | 13 | 52* | 2
CCC1CCCCN1c1nc2c(c(=O)n(C)c(=O)n2C)n1CCSc1nc2ccccc2o1 (stereo not drawn) | 0.01 | -11 | -43 | 4 | 1

From PubChem BioAssay
